Results as given in the supplement of paper PMC8728848.
Many of the other results were omitted from the sample, so the strongest signals are more common in it than they were.

How the values were obtained:
Test in all cases: glycan array binding signal (z-score within array); higher = stronger binding
Conditions in all cases: glycan notation: IUPAC condensed, linker removed
[1] = target: Fuc(a1-2)Gal(b1-3)GalNAc(a1-3)[Fuc(a1-2)]Gal(b1-4)GlcNAc
How it was run: (§1)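 Glycan array binding is given as a within-array Z-score, which can be read as non-binding when negative. The arrays, 3228 of them, came from the Consortium for Functional Glycomics database and were retained only where the protein sequence was available. Z-scores were averaged across arrays of the same protein sequence at different concentrations or buffers and across linkers.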

[2] = target: Fuc(a1-2)Gal(b1-3)GalNAc(b1-3)Gal(a1-4)Gal(b1-4)Glc
How it was run: as §1

[3] = target: Fuc(a1-2)Gal(b1-3)GlcNAc(b1-2)Man(a1-3)[Fuc(a1-2)Gal(b1-3)GlcNAc(b1-2)Man(a1-6)]Man(b1-4)GlcNAc(b1-4)[Fuc(a1-6)]GlcNAc
How it was run: as §1

[4] = target: Fuc(a1-2)Gal(b1-4)GlcNAc(b1-6)GalNAc
How it was run: as §1

[5] = target: Fuc(a1-2)Gal6S(b1-4)Glc
How it was run: as §1

[6] = target: Fuc(a1-2)[Gal(a1-3)]Gal(b1-4)GlcNAc(b1-3)GalNAc
How it was run: as §1

[7] = target: Fuc(a1-3)[Gal(b1-4)]GlcNAc6S
How it was run: as §1

[8] = target: Fuc(a1-4)GlcNAc
How it was run: as §1

[9] = target: Gal(a1-3)Gal(b1-3)GlcNAc
How it was run: as §1

[10] = target: Gal(a1-3)Gal(b1-4)[Fuc(a1-3)]GlcNAc
How it was run: as §1

[11] = target: Gal(a1-3)Gal(b1-4)[Fuc(a1-3)]GlcNAc(b1-2)Man(a1-3)[Gal(a1-3)Gal(b1-4)[Fuc(a1-3)]GlcNAc(b1-2)Man(a1-6)]Man(b1-4)GlcNAc(b1-4)GlcNAc
How it was run: as §1

[12] = target: Gal(a1-3)[Gal(a1-4)]Gal(b1-4)GlcNAc
How it was run: as §1

[13] = target: Gal(a1-4)Gal(b1-4)Glc
How it was run: as §1

[14] = target: Gal(b1-3)Gal
How it was run: as §1

[15] = target: Gal(b1-3)GalNAc(b1-3)Gal(a1-4)Gal(b1-4)Glc
How it was run: as §1

[16] = target: Gal(b1-3)GalNAc(b1-4)[Neu5Ac(a2-3)]Gal(b1-4)Glc
How it was run: as §1

[17] = target: Gal(b1-3)GlcNAc(b1-3)GalNAc
How it was run: as §1

[18] = target: Gal(b1-3)[Neu5Ac(a2-6)]GalNAc
How it was run: as §1

[19] = target: Gal(b1-3)[Neu5Ac(a2-6)]GlcNAc(b1-4)Gal(b1-4)Glc
How it was run: as §1

[20] = target: Gal(b1-3)[Neu5Ac(b2-6)]GalNAc
How it was run: as §1

[21] = target: Gal(b1-4)GlcNAc(b1-2)Man(a1-3)[Gal(b1-4)GlcNAc(b1-2)Man(a1-6)]Man(b1-4)GlcNAc(b1-4)GlcNAc
How it was run: as §1

[22] = target: Gal(b1-4)GlcNAc(b1-2)Man(a1-6)[GlcNAc(b1-2)Man(a1-3)]Man(b1-4)GlcNAc(b1-4)GlcNAc
How it was run: as §1

[23] = target: Gal(b1-4)GlcNAc(b1-3)Gal(b1-4)GlcNAc(b1-3)Gal(b1-4)GlcNAc(b1-3)Gal(b1-4)GlcNAc(b1-3)Gal(b1-4)GlcNAc(b1-3)Gal(b1-4)GlcNAc(b1-2)Man(a1-3)[Gal(b1-4)GlcNAc(b1-3)Gal(b1-4)GlcNAc(b1-3)Gal(b1-4)GlcNAc(b1-3)Gal(b1-4)GlcNAc(b1-3)Gal(b1-4)GlcNAc(b1-3)Gal(b1-4)GlcNAc(b1-2)Man(a1-6)]Man(b1-4)GlcNAc(b1-4)GlcNAc
How it was run: as §1

[24] = target: Gal(b1-4)GlcNAc(b1-3)[Gal(b1-4)GlcNAc(b1-6)]Gal(b1-4)GlcNAc
How it was run: as §1

[25] = target: Gal(b1-4)GlcNAc(b1-6)GalNAc
How it was run: as §1

[26] = target: Gal(b1-6)Gal
How it was run: as §1

[27] = target: Gal3S(b1-3)[Fuc(a1-4)]GlcNAc
How it was run: as §1

[28] = target: Gal3S4S(b1-4)GlcNAc
How it was run: as §1

[29] = target: Gal3S6S(b1-4)GlcNAc
How it was run: as §1

[30] = target: Gal6P(b1-4)GlcNAc
How it was run: as §1

B1: DCIR1 (Mus musculus), Q9QZ15 (protein)
chain: MASEITYAEVKFKNESNSLHTYSESPAAPREKPIRDLRKPGSPSLLLTSLMLLLLLLAITFLVAFIIYFQKYSQLLEEKKAAKNIMHNELNCTKSVSPMEDKVWSCCPKDWRLFGSHCYLVPTVSSSASWNKSEENCSRMGAHLVVIQSQEEQDFITGILDTHAAYFIGLWDTGHRQWQWVDQTPYEESITFWHNGEPSSGNEKCATIIYRWKTGWGWNDISCSLKQKSVCQMKKINL
[1]
  glycan array binding signal (z-score): 0.031
[2]
  glycan array binding signal (z-score): 3.31
[3]
  glycan array binding signal (z-score): 3.05
[4]
  glycan array binding signal (z-score): 3.97
[5]
  glycan array binding signal (z-score): 1.87
[6]
  glycan array binding signal (z-score): -0.604
[7]
  glycan array binding signal (z-score): 1.43
[8]
  glycan array binding signal (z-score): -0.807
[9]
  glycan array binding signal (z-score): 7.14
[10]
  glycan array binding signal (z-score): -0.171
[11]
  glycan array binding signal (z-score): 2.31
[12]
  glycan array binding signal (z-score): 3.21
[13]
  glycan array binding signal (z-score): 0.74
[14]
  glycan array binding signal (z-score): -0.894
[15]
  glycan array binding signal (z-score): 0.592
[16]
  glycan array binding signal (z-score): 2.65
[17]
  glycan array binding signal (z-score): -0.841
[18]
  glycan array binding signal (z-score): -0.767
[19]
  glycan array binding signal (z-score): 3.38
[20]
  glycan array binding signal (z-score): -0.696
[21]
  glycan array binding signal (z-score): -0.217
[22]
  glycan array binding signal (z-score): 0.904
[23]
  glycan array binding signal (z-score): -0.907
[24]
  glycan array binding signal (z-score): -0.693
[25]
  glycan array binding signal (z-score): 1.01
[26]
  glycan array binding signal (z-score): -0.786
[27]
  glycan array binding signal (z-score): -0.369
[28]
  glycan array binding signal (z-score): -0.376
[29]
  glycan array binding signal (z-score): 0.218
[30]
  glycan array binding signal (z-score): -0.489
